ALOX12 inh – ALOX12 (human) lipoxygenase inhibition | P18054 | purified 12hLO, xylenol orange hydroperoxide absorbance | Potency, µM (series often up to 108 µM), for inactives: at the top dose activity change, negative = inhibition, usual class: inhibitors | 1.1% of 580,000 active; further: potency means the concentration at half of the fitted maximal effect; on the % scale 0 is the no-effect control and ±100 the full control effect
Target sequence (P18054 whole entry, looked up): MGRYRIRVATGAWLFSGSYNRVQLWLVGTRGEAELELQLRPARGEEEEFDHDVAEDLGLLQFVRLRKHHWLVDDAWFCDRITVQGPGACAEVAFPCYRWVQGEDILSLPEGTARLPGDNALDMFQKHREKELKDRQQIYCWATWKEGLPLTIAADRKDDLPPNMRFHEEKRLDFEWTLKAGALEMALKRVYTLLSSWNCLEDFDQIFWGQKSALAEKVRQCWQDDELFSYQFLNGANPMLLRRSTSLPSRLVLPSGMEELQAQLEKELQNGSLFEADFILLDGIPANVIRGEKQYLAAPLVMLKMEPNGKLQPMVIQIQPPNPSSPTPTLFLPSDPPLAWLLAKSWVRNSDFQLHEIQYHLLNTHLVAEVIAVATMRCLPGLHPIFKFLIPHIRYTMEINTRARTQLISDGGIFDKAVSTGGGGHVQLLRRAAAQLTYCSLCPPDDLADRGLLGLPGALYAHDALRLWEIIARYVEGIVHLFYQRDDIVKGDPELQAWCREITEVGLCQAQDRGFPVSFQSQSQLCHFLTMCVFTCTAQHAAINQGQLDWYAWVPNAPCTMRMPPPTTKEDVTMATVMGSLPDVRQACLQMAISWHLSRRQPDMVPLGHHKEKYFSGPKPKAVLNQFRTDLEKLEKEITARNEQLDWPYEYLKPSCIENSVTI
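Purified human 12hLO (150 nM final) in 25 mM Hepes, 0.01% Triton X-100, pH 7.0 was preincubated 15 min at room temperature with compound. Then 40 uM arachidonic acid was added, 30 min. Hydroperoxide was read by Fe-XO absorbance ratio 573/405 nm.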
uPA surface inh – blocks generation of uPA at the cell surface | cell surface uPA generation assay, qHTS | 0.31% of 330,000 active | Potency, µM (highest dose often 38.3 µM), for inactives: top-dose activity change, negative = inhibition, most hits filed as inhibitors; active means well fitted inhibition curve with a large enough effect; inconclusive means small, poorly fitted or top-dose-only effect; inactive means no such curve, though single readings can be large or run the other way; tested in mouse RAW 264.7 cells; further: potency means the concentration at half of the fitted maximal effect; on the % scale 0 is the no-effect control and ±100 the full control effect; nearly all actives have a fitted effect of over 55% in size
Nrf2 activator – Nrf2 pathway activation; AREc32 ARE-luciferase reporter (MCF7-derived line), luminescence, 24 h; 0.31% of 410,000 active; Potency, µM (doses to about 46.1 µM), inactives show at the top dose activation, most hits filed as activators; AID 624171; further: potency means the concentration at half of the fitted maximal effect; % of control where 0% means no effect; nearly all actives have a fitted effect of over 65% in size
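Reporter line AREc32 (ARE-Fluc), seeded overnight in OPTI-MEM with 5% FBS; compound pin-transferred, 24 hr at 37 deg C, 5% CO2; luminescent read-out.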
IL-2 act – activators of IL-2; IL-2 activation reporter assay, cell-based qHTS; stimulated with anti-CD3/CD4/CD28 beads; in transgenic mouse T cells; activation, % (series mostly up to about 46 µM); 0.065% of 360,000 active; AID 652025; in the data active means activation above about 50%; inconclusive means mostly about 30% to 49%; further: 0% is about no effect
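Quantitative HTS in unstimulated transgenic mouse T cells, with memory T cells as non-tolerant control and PMA/ionomycin as tolerance-bypass control. Compound pretreatment lasted 60 minutes before 18 h bead stimulation; EGFP/DsRed fluorescence read.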
a7 integrin act – activates integrin-mediated alleviation for muscular dystrophy; alpha7betagal myoblasts, beta-gal FDG fluorescence, 48 h; Potency, µM (doses to about 38.3 µM), for the others: at the highest dose activation, usual class: activators; 0.064% of 350,000 active; AID 624291;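 further: potency means the concentration at half of the fitted maximal effect; 100% = response of the positive control SU9516; nearly all actives have a fitted effect of over 60% in size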
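alpha7betagal+/- myoblasts (passage 13, 250/well) treated 48 h at 37C with compounds at 1:260 dilution of DMSO stock. Lysed, then beta-galactosidase activity read as FDG fluorescence (ex 480/em 540) after 30 min, with pre-read for autofluorescence.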
An asterisk follows results filed as active; ? = inconclusive; · = not tested or not shown; [ ] = another dose, or the depositor's remark. This is a sample that favours compounds with a hit; in the whole collection about 1.5% have one here. Unless noted, the call rests on the fitted dose curve; in most records, active means well fitted curve in the direction sought with a large enough effect; inconclusive means small, poorly fitted or top-dose-only effect, or another doubt; inactive means no such curve, though single readings can be large; an effect the other way counts as inactive or inconclusive.

SMILES | ALOX12 inh | uPA surface inh | Nrf2 activator | IL-2 act | a7 integrin act
COc1ccc(C(=O)NCc2nnc3ccc(-c4ccc(Cl)cc4)nn23)cc1F | -3% | · | · | · | ·
Cc1nn(C)c(C)c1NC(=O)CCl | 14µM* | 0% | ? | -2 | -19%
CCn1cnnc1-c1nn(C)c2c1CN(C(=O)Cc1ccc(NC(C)=O)cc1)CC2 | 9% | · | · | · | ·
OCCC1CN(Cc2cc3ccccc3o2)CCN1Cc1ccc(F)cc1 (configuration not stated) | ? | 16% | 0% | 1 | -19%
CN(C)C[C@@H]1CN(S(C)(=O)=O)C[C@H]1NC(=O)c1ccsc1 | 37% | · | · | · | ·
COc1cccc(/C=C(/C#N)C(=O)c2c(Cl)cccc2Cl)c1 | 7.1µM* | · | · | · | ·
COc1ccc(C(=O)NC(=S)NNC(=O)c2ccccc2C)cc1 | 45µM* | 0% | 0% | 0 | ?
O=C1Nc2cc(C(=O)NCCCN3CCCC3)ccc2S/C1=C/c1ccccc1F | 7% | -11% | -4% | 3 | 0%
CC(C)c1cccc(OCCN2CCCC2)c1 | 0.63µM* | 1% | -1% | -1 | 9%
O=C(O)CC(Sc1n[nH]c(=S)s1)C(=O)O (configuration not stated) | 2µM* | 13% | 0% | 0 | 0%
O=C(Nc1ccccc1F)c1cc(Cl)sc1Cl | 2% | 4% | ? | -3 | -11%
Cc1cccc(N/N=C/c2ccccc2O)c1 | 40µM* | 1% | 6% | -1 | 22%
CN1[C@@H](CCC(=O)NCc2cccs2)CNC(=O)[C@H]2NCC[C@H]21 | 37%[176 µM] | · | · | · | ·
O=C(/C=C/c1ccc(Cl)cc1Cl)Nc1cccc(S(=O)(=O)NC2=NCCC2)c1 | 0% | 4.5µM* | 16% | -1 | -18%
COc1ccccc1N1C(=O)S/C(=C\c2ccc(C)s2)C1=O | -10% | 6% | 5% | 88* | 13%
CCC(=O)Nc1ccc(C(=O)Cn2ncc(Cl)c(Cl)c2=O)cc1 | 4% | 7.9µM* | 6.3µM* | -1 | -66%
O=C(/C=C/c1ccco1)Nc1cccc(S(=O)(=O)N2CCOCC2)c1 | -23% | -12% | 5.6µM* | -1 | -26%
Cc1ccc(-n2ncc3c(NCCc4ccc(S(N)(=O)=O)cc4)ncnc32)cc1 | -18% | · | 6% | · | ·
Cc1ncc(CO)c(/C=N/NC(=S)Nc2cccc(Cl)c2)c1O | · | -18% | 1% | -3 | 0%
COc1ccc2c(-c3ccccc3)cc(N3CCOCC3)nc2c1 | 1.8µM* | 3% | 4% | -1 | -36%
CC(=O)Nc1ccc(S(=O)(=O)Nc2cccn(Cc3ccc(C)cc3)c2=O)cc1 | 0% | -4% | 0% | 1 | -11%
Cc1ccccc1-c1nc(N2CCOCC2)cc2c1CN(Cc1ccccc1)C2=O | -14%[176 µM] | · | · | · | ·
Cc1nnc2n1CCC(N(C)C(=O)c1cncc(Br)c1)CC2 (configuration not stated) | 51% | · | · | · | ·
CCC(CC)=NNc1cccc([N+](=O)[O-])c1 | ? | 6% | -1%[9.22 µM] | 0 | 5%
O=S(=O)(c1ccc(Cl)cc1)c1ccc(-c2ccc(S(=O)(=O)c3ccc(Cl)cc3)cc2)cc1 | 11µM* | · | · | · | ·
SMILES | ALOX12 inh | uPA surface inh | Nrf2 activator | IL-2 act | a7 integrin act
CC(=O)c1ccc(Nc2c([N+](=O)[O-])ccc3nonc23)cc1 | 0% | 0% | 0% | 0 | -20%
CCn1cc(C(=O)NC(=S)Nc2ccccc2Br)cn1 | 28µM* | -10% | 0% | -1 | -17%
O=S(=O)(c1ccc(-c2csc(Nc3cccc4ccccc34)n2)cc1)N1CCCCC1 | 16µM* | · | · | · | ·
CN(C)S(=O)(=O)N1C[C@H]2OC(=O)N(CCc3cccc(Cl)c3)[C@H]2C1 | 30% | · | · | · | ·
O=C(CN(CC(=O)Nc1ccc(F)cc1)CC(=O)Nc1ccc(F)cc1)Nc1ccc(F)cc1 | 13µM* | · | · | · | ·
COc1ccc(C2CC(=O)N3CN(Cc4ccco4)CSC3=C2C#N)cc1 (configuration not stated) | ? | 0% | 0% | -3 | 17%
COc1ccc(NC(=S)NC(=NS(=O)(=O)c2ccc(Cl)cc2)c2ccccc2)cc1 | 32µM* | -5% | 5% | -1 | -20%

Screens deposited in PubChem BioAssay by National Center for Advancing Translational Sciences (NCATS).
